Results as given in PubChem BioAssay (EPA / NIEHS).
The source made the active and inactive calls. The calls were made as follows: active = hit-call score of the fitted dose curve at least 0.9, where 1 is the maximum; inactive = score below 0.9.

Assays:
[1] = read-out: Interferon-gamma inducible Protein 10 (IP10), CXCL10 (gene 3627); assay: BSK_KF3CT_IP10: BioMAP Diversity Plus: KF3CT Assay for Interferon-gamma inducible Protein 10 (IP10) Biomarker Activity (AID 2283068); conditions: primary human keratinocytes with fibroblasts; actives raise or lower the signal
Method in brief: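 Human keratinocyte plus foreskin fibroblast primary co-culture exposed to test chemical for 24 h; IP-10 measured by ELISA. Concentration-response fitted bidirectionally against DMSO control as baseline.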

[2] = BSK_KF3CT_SRB: Viability Assessment in the BioMAP Diversity Plus: KF3CT Assay (AID 2283069); conditions: primary human keratinocytes with fibroblasts;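 also: total protein by sulforhodamine B staining as a cytotoxicity measure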
Method in brief: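 Cytotoxicity was gauged by SRB staining (0.1% SRB, 10% TCA fixation, 560 nm) of parallel cultures at 24 h. The cells were primary human skin keratinocytes co-cultured with fibroblasts, and activity was fitted in both directions against DMSO.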

[3] = read-out: Interleukin-1 alpha (IL1a), IL1A (gene 3552); assay: BSK_KF3CT_IL1a: BioMAP Diversity Plus: KF3CT Assay for Interleukin-1 alpha (IL1a) Biomarker Activity (AID 2283070); conditions: primary human keratinocytes with fibroblasts; actives raise or lower the signal
Method in brief: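 IL-1a was detected by ELISA 24 h after chemical treatment of a co-culture of human skin keratinocytes and foreskin fibroblasts. Gain or loss of signal was fitted against the DMSO baseline.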

[4] = read-out: TIMP metallopeptidase inhibitor 2 (TIMP2), TIMP2 (gene 7077); assay: BSK_KF3CT_TIMP2: BioMAP Diversity Plus: KF3CT Assay for TIMP metallopeptidase inhibitor 2 (TIMP2) Biomarker Activity (AID 2283071); conditions: primary human keratinocytes with fibroblasts; actives raise or lower the signal
Method in brief: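 Chemicals were dosed onto human skin primary co-cultures of keratinocytes and foreskin fibroblasts, and TIMP-2 was measured by ELISA after 24 hours. Activity in either direction was fitted relative to DMSO.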

[5] = read-out: Transforming growth factor beta 1 (TGFb1), TGFB1 (gene 7040); assay: BSK_KF3CT_TGFb1: BioMAP Diversity Plus: KF3CT Assay for Transforming growth factor beta 1 (TGFb1) Biomarker Activity (AID 2283072); conditions: primary human keratinocytes with fibroblasts; actives raise or lower the signal
Method in brief: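 KF3CT co-culture (keratinocytes + fibroblasts), 24 h exposure → TGF-b1 ELISA → bidirectional fit, DMSO = baseline. Parallel SRB total-protein staining (0.1% SRB, 10% TCA fixation, 560 nm) for cytotoxicity.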

[6] = read-out: C-C motif chemokine 2 (Homo sapiens) (UniProt P13500); assay: BSK_KF3CT_MCP1: BioMAP Diversity Plus: KF3CT Assay for Monocyte Chemoattractant Protein 1 (MCP1/CCL2) Biomarker Activity (AID 2283073); conditions: primary human keratinocytes with fibroblasts; actives raise or lower the signal
Method in brief: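 Keratinocytes and foreskin fibroblasts were co-cultured, dosed with chemical, and sampled 24 h later. MCP-1 was quantified by ELISA, and the endpoint was analyzed with bidirectional fitting using DMSO as negative control.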

[7] = read-out: Matrix Metallopeptidase 9 (MMP9), MMP9 (gene 4318); assay: BSK_KF3CT_MMP9: BioMAP Diversity Plus: KF3CT Assay for Matrix Metallopeptidase 9 (MMP9) Biomarker Activity (AID 2283074); conditions: primary human keratinocytes with fibroblasts; actives raise or lower the signal;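 as to AC50: MMP9 protein level quantified by ELISA in the co-culture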
Method in brief: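 MMP-9 quantified by ELISA after 24 h chemical treatment of primary human skin keratinocyte/fibroblast co-cultures; gain or loss fitted against DMSO, with parallel SRB staining (0.1% SRB, 560 nm) for overt cytotoxicity.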

[8] = read-out: urokinase plasminogen activator (uPA), PLAU (gene 5328); assay: BSK_KF3CT_uPA: BioMAP Diversity Plus: KF3CT Assay for urokinase plasminogen activator (uPA) Biomarker Activity (AID 2283075); conditions: primary human keratinocytes with fibroblasts; actives raise or lower the signal
Method in brief: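 ELISA read-out of uPA 24 h after dosing human skin keratinocytes co-cultured with foreskin fibroblasts. Signal change fitted both ways relative to DMSO; sulforhodamine B on parallel cultures marks overt cytotoxicity.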

[9] = read-out: CD40, CD40 (gene 958); assay: BSK_LPS_CD40: BioMAP Diversity Plus: LPS Assay for CD40 Biomarker Activity (AID 2283076); conditions: primary human HUVEC with PBMC; actives raise or lower the signal
Method in brief: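 CD40 signal, measured by ELISA, is fitted in both directions relative to DMSO vehicle. The system is an LPS-driven human vascular primary co-culture of endothelial cells and PBMC, sampled 24 h after compound addition.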

[10] = read-out: E-selectin (Homo sapiens) (UniProt P16581); assay: BSK_LPS_Eselectin: BioMAP Diversity Plus: LPS Assay for Eselectin Biomarker Activity (AID 2283077); conditions: primary human HUVEC with PBMC; actives raise or lower the signal
Method in brief: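 Signal of E-selectin, detected by ELISA, served as the endpoint; cells were umbilical vein endothelium with PBMC, read 24 h after treatment. DMSO defined baseline, and both increases and decreases were fitted.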

Measured: AC50

E-selectin (Homo sapiens), sequence (P16581 whole entry, looked up): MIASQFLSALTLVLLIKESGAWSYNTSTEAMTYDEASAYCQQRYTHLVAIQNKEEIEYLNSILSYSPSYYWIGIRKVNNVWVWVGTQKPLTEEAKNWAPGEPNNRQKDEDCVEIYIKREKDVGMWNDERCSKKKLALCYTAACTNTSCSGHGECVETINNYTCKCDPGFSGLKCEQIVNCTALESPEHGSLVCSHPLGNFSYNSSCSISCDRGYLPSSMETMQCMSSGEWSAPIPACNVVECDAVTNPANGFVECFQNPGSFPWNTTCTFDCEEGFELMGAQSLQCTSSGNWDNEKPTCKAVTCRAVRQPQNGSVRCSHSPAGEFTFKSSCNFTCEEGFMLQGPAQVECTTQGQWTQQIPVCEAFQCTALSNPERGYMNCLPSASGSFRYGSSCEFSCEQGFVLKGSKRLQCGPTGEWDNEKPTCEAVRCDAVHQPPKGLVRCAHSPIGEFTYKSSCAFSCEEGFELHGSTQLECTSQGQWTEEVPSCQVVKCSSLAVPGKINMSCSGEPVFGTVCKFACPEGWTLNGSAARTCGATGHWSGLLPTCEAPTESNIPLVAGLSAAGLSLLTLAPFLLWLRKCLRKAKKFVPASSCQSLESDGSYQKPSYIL

Cc1nc(N(C)C)nc(OC(=O)N(C)C)c1C
inactive: all assays above

CCNC(=O)NC(=O)C(C#N)=NOC
not listed: [6]
inactive: all other assays above

CS(=O)(=O)c1cc(C(F)(F)F)ccc1C(=O)c1cnoc1C1CC1
inactive: all assays above

O=C1C2CC=CCC2C(=O)N1SC(Cl)(Cl)Cl (stereo not given)
active: [1] 10.3 µM | [2] 5.79 µM | [4] 11.2 µM | [6] 11.8 µM | [7] 8.54 µM | [9] 22.3 µM | [10] 29.5 µM

CCN(CC)c1nc(C)cc(OP(=S)(OC)OC)n1
active: [9] 19.5 µM
inactive: all other assays above

Cc1cnc(C2=NC(C)(C(C)C)C(=O)N2)c(C(=O)O)c1 (stereo not given)
inactive: all assays above

CCOP(=S)(OCC)Oc1nc(Cl)n(C(C)C)n1
inactive: all assays above

Clc1cccc(C(Cl)(Cl)Cl)n1
inactive: all assays above

N#CN=C1SCCN1Cc1ccc(Cl)nc1
inactive: all assays above

Nc1cnn(-c2ccccc2)c(=O)c1Cl
inactive: all assays above

CCCCC(C#N)(Cn1cncn1)c1ccc(Cl)cc1 (stereo not given)
active: [1] 0.148 µM
inactive: all other assays above

Clc1nc(Cl)nc(Nc2ccccc2Cl)n1
inactive: all assays above

CNC(=O)Oc1cccc2ccccc12
active: [9] 20 µM
inactive: all other assays above

Cn1c(-c2ccccc2)cc(-c2ccccc2)[n+]1C
active: [1] 7.72 µM | [4] 23.8 µM | [8] 12 µM
inactive: all other assays above

CCOP(=O)(OCC)Oc1nc(Cl)c(Cl)cc1Cl
active: [1] 19 µM | [2] 8.75 µM | [4] 32.9 µM | [6] 21.5 µM | [7] 8.58 µM | [8] 9.55 µM | [9] 19.5 µM
inactive: [3] | [5] | [10]

COP(=S)(OC)Oc1ccc([N+](=O)[O-])c(C)c1
active: [7] 15.1 µM
inactive: all other assays above

O=P(O)(O)CCCl
inactive: all assays above

CC(C)=CC1C(C(=O)OCc2coc(Cc3ccccc3)c2)C1(C)C (stereo not given)
active: [10] 12.1 µM
inactive: all other assays above

COc1cc(OC)nc(NC(=O)NS(=O)(=O)c2ncccc2OCC(F)(F)F)n1
inactive: all assays above

CCOc1cc(C(C)(C)C)ccc1C1COC(c2c(F)cccc2F)=N1 (stereo not given)
active: [1] 17.3 µM | [2] 8.44 µM | [3] 11.2 µM | [4] 15.1 µM | [5] 33 µM | [6] 20 µM | [7] 14.8 µM | [8] 27.1 µM | [9] 29.2 µM | [10] 33.2 µM

COP(=S)(OC)SCn1nnc2ccccc2c1=O
inactive: all assays above

CC(C)C1(C)N=C(c2ncccc2C(=O)O)NC1=O (stereo not given)
inactive: all assays above

CC(C)Oc1cccc(NC(=O)c2ccccc2C(F)(F)F)c1
inactive: all assays above

OC(c1ccc(Cl)cc1)(c1ccc(Cl)cc1)C(Cl)(Cl)Cl
active: [1] 9.49 µM | [2] 6.45 µM | [3] 8.05 µM | [4] 9.48 µM | [5] 9.69 µM | [6] 11 µM | [7] 7.26 µM | [8] 7.28 µM | [9] 30.5 µM | [10] 30.9 µM

COC(=O)N(C(=O)N1CO[C@@]2(C(=O)OC)Cc3cc(Cl)ccc3C2=N1)c1ccc(OC(F)(F)F)cc1
active: [1] 13.3 µM | [7] 3.16 µM | [9] 12.4 µM
inactive: all other assays above

CC(C)(C)C(=O)C(Oc1ccc(Cl)cc1)n1cncn1 (stereo not given)
inactive: all assays above

Nc1c(Cl)c(Cl)nc(C(=O)O)c1Cl
inactive: all assays above

CC1(C)CCC(=Cc2ccc(Cl)cc2)C1(O)Cn1cncn1 (stereo not given)
inactive: all assays above

CCOc1nc(F)cc2nc(S(=O)(=O)Nc3c(Cl)cccc3Cl)nn12
active: [1] 34 µM | [10] 20 µM
inactive: all other assays above

CCOc1nc(C(Cl)(Cl)Cl)ns1
not listed: [6]
inactive: all other assays above

Cc1ccc(N=CN(C)C=Nc2ccc(C)cc2C)c(C)c1
active: [1] 32.7 µM | [2] 28.6 µM | [4] 26.2 µM | [7] 31.3 µM | [8] 26.9 µM | [9] 29.5 µM | [10] 31.1 µM
inactive: [3] | [5] | [6]

CSC(=O)c1c(C(F)F)nc(C(F)(F)F)c(C(=O)SC)c1CC(C)C
active: [9] 16.3 µM | [10] 5.05 µM
inactive: all other assays above

CCCCC(O)(Cn1cncn1)c1ccc(Cl)cc1Cl (stereo not given)
inactive: all assays above

C=C(C)CN(CC)c1c([N+](=O)[O-])cc(C(F)(F)F)cc1[N+](=O)[O-]
active: [1] 14.9 µM | [9] 20 µM
inactive: all other assays above

CN/C(=N\[N+](=O)[O-])NCc1cnc(Cl)s1
inactive: all assays above

CCCN(CC)CC1COC2(CCC(C(C)(C)C)CC2)O1 (stereo not given)
active: [1] 3.97 µM | [4] 6.62 µM | [6] 0.739 µM
inactive: all other assays above
